Screening results as filed in PubChem BioAssay.
HCV inhibitor: qHTS Assay for Inhibitors of Hepatitis C Virus (HCV) | Huh7.5.1 HCVcc-Cre infection, luciferase reporter, 44 h | Potency, µM (doses to about 41.8 µM), without a hit: top-dose activity change, negative = inhibition, usual class: inhibitors | 340,000 compounds, 3.4% hits | AID 651820, 2012; also: potency is read from the fitted curve at half-maximal effect
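Infectious HCV cell culture screen: compound-treated cells (1,000/well, pre-plated 4 h) are infected with HCVcc-Cre at roughly 0.5 moi and grown 44 h. Infection is quantified by luciferase signal after 15 min substrate incubation at room temperature.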
Pf growth 48h: Primary qHTS for delayed death inhibitors of the malarial parasite plastid, 48 hour incubation; Potency, µM (doses to about 28.7 µM), without a hit: top-dose activity change, negative = inhibition, hits mostly inhibitors; AID 504832, 2011; 310,000 compounds, 5.9% hits; P. falciparum luciferase growth in erythrocytes, 48 h; also: potency is read from the fitted curve at half-maximal effect
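Luciferase-expressing P. falciparum in infected erythrocytes (2% hematocrit, 0.1% parasitemia final) in RPMI 1640/0.5% Albumax were exposed to compound for 48 hours at 37 C, 5% CO2; growth read as luminescence.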
Lassa entry inh: qHTS for Inhibitors of binding or entry into cells for Lassa Virus. Lassa virus pseudotype entry inhibition, cell reporter. Potency, µM (highest dose often 37.9 µM), for inactives: at the highest dose activity change, negative = inhibition, actives largely listed as inhibitors. 300,000 compounds, 1.2% hits; calls by dose curve; tested in HEK293 cells; also: potency is read from the fitted curve at half-maximal effect; nearly all actives have a fitted effect of over 50% in size
Pf growth 96h: Primary qHTS for delayed death inhibitors of the malarial parasite plastid, 96 hour incubation; P. falciparum luciferase reporter growth, 96 h; AID 504834, 2011; 320,000 compounds, 6.9% hits; Potency, µM (top dose mostly 28.7 µM), for inactives: at the highest dose activity change, negative = inhibition, usual class: inhibitors; also: potency is read from the fitted curve at half-maximal effect
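Luminescence readout: decreased luciferase signal marks inhibited growth of reporter-expressing P. falciparum in infected red cells (2% hematocrit, 0.05% parasitemia final), exposed to compound two generations (96 h, 37 C, 5% CO2).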
HCMV antiviral: qHTS Assay for inhibitors of the human cytomegalovirus (HCMV) | HFF cells, HCMV-luciferase reporter, 72 h; active compounds read low | activity change, negative = inhibition, % at 57.5 µM | 410,000 compounds, 4.5% hits | AID 1259415, 2018; in the data active = activity change below about -60%; inconclusive = no clear call, values can overlap the other calls; inactive = above about -39%
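Two compound doses tested in HFFs infected with HCMV-luciferase, MOI 1 PFU/cell, 72 h at 37C. Lysate luminescence read with OneGlo; data normalized against buffer-only and 10uM Salinomycin inhibitor controls.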
MARV entry inh: qHTS for inhibitors of binding or entry into cells for Marburg Virus | 300,000 compounds, 1.8% hits | Potency, µM (series often up to 37.8 µM), for the others: at the highest dose activity change, negative = inhibition, most hits filed as inhibitors | AID 540276, 2011 | Marburg virus pseudotyped entry inhibition, cell reporter; calls by dose curve; tested in HEK293 cells; also: potency is read from the fitted curve at half-maximal effect
* hit, by the source's call; i = inactive; ? = inconclusive; . = not tested or not shown; [ ] = remark or other dose. In the library only some 14% were active in any assay of this set; here they are far more common. Unless noted, calls follow the shape of the dose curve; as a rule, active = well fitted inhibition curve with a large enough effect; inconclusive = small, poorly fitted or top-dose-only effect, or another doubt; inactive = no such curve, though single readings can be large or run the other way. % is scaled to controls: 0 for no effect and ±100 for the full control effect.

SMILES | HCV inhibitor | Pf growth 48h | Lassa entry inh | Pf growth 96h | HCMV antiviral | MARV entry inh
N=c1c(C(=O)NCc2ccccc2)cc2c(=O)n3ccccc3nc2n1CCCN1CCOCC1 | ? | 5.9µM* | -3% | -14% | -5 | ?
CN(CCN1CCc2ccccc2C1)Cc1nc(-c2ccc3c(c2)OCO3)no1 | 19% | 17% | 29%[46.1 µM] | ? | 40 | -3%[46.1 µM]
Nc1c(C(=O)NCCc2ccc(Cl)cc2)sc2ccc(S(=O)(=O)N3CCCCC3)cc12 | -24% | 10µM* | . | ? | ? | 0%
CC1(C)CC(=O)c2cc(C(=O)Nc3ccc(Cl)cc3)c(=O)[nH]c2C1 | . | . | 7%[46.1 µM] | . | 57 | ?
CCOC(=O)C1=C(C)N=c2s/c(=C\c3cccc(OCC(=O)O)c3)c(=O)n2C1c1ccccc1 (centres undefined) | -14% | 12µM* | 0% | 0.93µM* | -19 | -6%
CC(CCN1CCc2nc(-c3ccccc3)c(-c3ccccc3)cc2C1)=NO[C@H](C)CN1CCCCc2nc(C)c(C)cc21 | . | . | . | . | . | 25%[14.2 µM]
Cc1ccccc1-c1nc(C(=O)NCC2CCCO2)cc2c1[nH]c1ccccc12 (centres undefined) | ? | ? | . | 12µM* | -23 | .
COc1cc(OC)c2c(C)c(Cl)c(=O)oc2c1 | -19% | 32% | ? | 10µM* | 40 | 5%
O=S(=O)(c1ccccc1C(F)(F)F)N1CCN(S(=O)(=O)c2ccccc2C(F)(F)F)CC1 | 19% | . | 2% | -21% | 23 | -5%
O=C(c1cc2c(=O)oc3ccccc3c2s1)N1CCN(c2cccc(Cl)c2)CC1 | . | . | -17%[46.1 µM] | . | -62* | 0%[46.1 µM]
CCc1ccc(-c2cc(C)no2)cc1S(=O)(=O)N1CCOc2ccccc21 | 11µM* | 8.3µM* | ? | ? | -74* | ?
COc1ccc(N(CC(=O)NCCSCc2ccco2)S(=O)(=O)c2ccccc2)cc1OC | -2% | -21% | -24% | 12µM* | -17 | -4%
CCCCc1ccc(NC(=O)c2ccc3c(c2)CCN3S(=O)(=O)CC)cc1 | . | . | ? | . | -64* | 1%[46.1 µM]
CCCCOC(=O)c1ccc(NC(=S)N2CCN(c3ncc4c(=O)c(C(=O)O)cn(CC)c4n3)CC2)cc1 | -10% | 2.6µM* | . | 1.3µM* | 19 | .
Cc1cccc(Cn2c(=O)n(Cc3ccccc3)c(=O)c3c2c2cc(C)ccc2n3C)c1 | . | . | ? | . | 22 | .
Cc1ccc2c(c1)c(=O)c1ccccc1n2CCCC(=O)Nc1ccc(Cl)c(Cl)c1 | . | . | -11%[46.1 µM] | . | -37 | .
O=C(COc1ccc(S(=O)(=O)NC2CCCCC2)cc1)NC1CCCCC1 | 1% | 15µM* | -22% | ? | -23 | -16%
O=C(NNC(=O)c1cc(-c2cccc(Br)c2)nc2ccccc12)c1csc(N2CCOCC2)n1 | 6% | -20% | -7%[46.1 µM] | -2% | -27 | 2%
CCc1ccc(-c2cc(C)no2)cc1S(=O)(=O)N1CCN(C(=O)c2ccco2)CC1 | ? | ? | -15%[46.1 µM] | 9.3µM* | -5 | -20%[46.1 µM]
CCN(CC)S(=O)(=O)c1cccc(C(=O)NC(C(=O)Nc2nnc(C)s2)C(C)C)c1 (centres undefined) | -9% | 12µM* | -12% | . | 8 | -15%
O=C(/C=C/Nc1ccc(F)c(F)c1)c1cccs1 | 5% | 241% | ? | 10µM* | 306 | ?
CCCCCn1c(Sc2nc3ccccc3s2)nc2c1c(=O)[nH]c(=O)n2C | 8.9µM* | ? | ? | -16%[5.75 µM] | 17 | ?
O=C(CCl)Nc1cccc(S(=O)(=O)NC2=NCCCCC2)c1 | 6.3µM* | . | . | . | -102* | .
CC1CCN(C(=O)c2cc3c(=O)n4ccccc4nc3s2)CC1 | -15% | 39% | 5%[46.1 µM] | ? | 42 | 5%[46.1 µM]
CC(NC(=O)c1cc2ccccc2o1)c1ccccc1 (centres undefined) | -9% | -1% | ? | i | ? | .
SMILES | HCV inhibitor | Pf growth 48h | Lassa entry inh | Pf growth 96h | HCMV antiviral | MARV entry inh
Nc1ncnc(Sc2ccc(Cl)cc2)c1[N+](=O)[O-] | -12% | ? | ? | 25% | 11 | ?
COCCn1nnnc1CN(CCc1ccccc1)Cc1cc2ccc(C)cc2[nH]c1=O | 0% | ? | -17% | 10µM* | -1 | -25%
Cc1cc(F)ccc1NC(=O)Cn1cc(S(=O)(=O)NC(C)C)c(S(=O)(=O)NC(C)C)c1 | . | . | 28%[46.1 µM] | . | 12 | .
CNc1nc(N/N=C/c2ccc([N+](=O)[O-])cc2)nc(Nc2ccccc2)n1 | ? | 3.3µM* | -24% | ? | -36 | ?
Nc1nonc1C(=O)NCCNCc1ccc(Cl)c(Cl)c1 | . | . | 14%[46.1 µM] | . | -21 | 4%[46.1 µM]
CC(=O)Nc1sc(N/N=C\c2ccc(O)cc2)nc1-c1cccs1 | 7% | 18% | . | 8% | -27 | .
Cc1ccc(S(=O)(=O)N2Cc3ccccc3CC2C(=O)Nn2cnnc2)cc1 (centres undefined) | 6% | . | 10% | 1% | 24 | 10%
Cn1c(SCC(N)=O)nc2c([nH]c3ccccc32)c1=O | . | . | 4%[46.1 µM] | . | 32 | .
O=C(c1ccc(F)cc1)N1CCN(CCc2ccncc2)CC1 | . | . | -2%[46.1 µM] | . | -5 | 4%[46.1 µM]
Cc1ccc(CNC(=O)CNC(=O)c2ccco2)cc1 | 16% | 12% | -15% | 2% | 0 | 9%
O=C(NCCC(=O)N1CCCCC1)c1ccccc1Cl | 1% | 28% | ? | 39% | . | 9%[46.1 µM]
Cc1ccccc1-c1cc(C(=O)O)nn1CC1CC(c2cccc([N+](=O)[O-])c2)=NO1 (centres undefined) | 9% | -1% | . | ? | 22 | .
COC(=O)[C@@H]1[C@@H](c2ccccc2)NC(=O)N(CCc2cc(OC)c(OC)c(OC)c2)[C@@H]1C | . | . | . | . | . | -31%[14.2 µM]
COc1cc(OC)c2c(C)cc(=O)oc2c1C(CCN1CCN(c2ccccc2)CC1)c1ccc2c(c1)OCO2 (centres undefined) | ? | 3.3µM* | . | 2.1µM* | -31 | .
O=C(CNC(=O)c1cc2ccccc2o1)NCc1cccs1 | -9% | -5% | ? | 28% | 66 | ?
